Results taken from the supplement of paper PMC6555819.

The sequences below were run on PPARg DBDmut IVT, anti-PPARg (DBD mutation: PPARg1 K132A/R137A, NR concentration 270 nM) (assay: PBM binding z-score (relative to random genomic background probes); higher = stronger binding; sequences stand for … in GC…GCGATTGACAGCGTAGAATGAAGG).
Summary of the method: (§1)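 Custom Agilent 4×180K protein-binding microarrays carried double-stranded probes, each with a 34-nt variable region. These regions held direct-repeat seeds, single-nucleotide variants, half-site ablations and random human genomic background sequences. Ligand-free nuclear receptor dimers were incubated on the arrays for 1 h, antibodies against each partner (one per run) detected binding, and scanned fluorescence was regression-normalized. Binding z-scores take the random background probes as reference.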

Sequence	PBM binding z-score
TCATATAGGTAAAGGTGAAAGTAGAACGATATGA	2.14
CCGAGTAGGTTATGCGGCATTCAGGCAACGGTGA	-0.567
TCAGCCAGGTGAAGGTAACTCAGGTACGCAGTCG	-0.849
ACTAGCAGGCCAAGTTTGGGTTACTCAAACAAAG	-0.888
CCTCGGAGGAAAACAGGAGGTCAGAGCTGCCAGA	-1.51
ATATGTTGGTTAGCTGGGGTCATTCAGACTAGGC	1.26
GCTTACGGGCCAAAGGTTATAGCATGAATAGAAT	0.373
GCTAGCAGGCCATTTGGGTCACTTAATGACGGGC	-0.938
ATCGAAAGGTCGAAGGTGAGTAAACCCACCCGAA	0.487
TTACCAATGTGAAGGTCGTTGATCCCTCTGTAGA	0.211
TCATATAGGTTATACAGGTGAAAGTCGGCATCTA	0.981
AATACAGGGTCACTAGGCCAGAGCAGGTACGAAT	1.22
CCAGACAAGTGAAAGGTAACTCAGTCTGGTACGC	-0.255
CCTACTGGGCCACGAAGGGTCATTGATTCAGTGA	-1.2
CAGCTTAGGTCAGGGCCAGTATAGGAGGAACGTT	-1.2
TCGCCTAGGTCATGCGGGCCAGTATAGTGTCGGC	-0.593
ATCGAAAGGTCGAGGTGAGTAAAGAGAAAGGGAA	0.693
ATACCAAGGTGATCGTGAGGGCGTTGATACTAAC	1.25
CCTAATGGGCCATCAGGTCATTGATATCAACGTT	0.112
TAGCCTAGGTCATTCGGCCAGTATAGTACGCATC	-0.398

Sequence	PBM binding z-score
TAAATGAGGTTATAAGATCAGGGAACGTTGCAAA	1.61
AGAATAAGGTTAAGATCAGGGAAACAGAATACAT	1.21
TAGCGTAGGTCATTCAGGGGCCAGTATAGAAAGC	0.134
TTTTGTAGATCAAGCAGGTTAAGAAAGCCTGAGT	1.21
ATCTCTAGGTAACCAAGTTCAGTGATTGCCGAAC	1.33
TCATATAGGTAGAAGGTGAAAGTCGGTGTGGTAA	0.808
ACAGACAGGTGATGAAGGTAATTCAGGCTATCAT	0.3
AGAACGAGGGAAATGAGTTGATAGCACGGGTGGC	-0.941
ACTTACGGGTCAACGAGGTTATAACACGCGTATA	2.76
ACAGACCGGTGATGAAGGTAACTCAGGCTATCAT	0.0893
AGAATGAGGTTATACGTAGATCATGGAAGAAAGT	0.947
TGAATGAGGTTGTAAGATCAGGGAACGTTGCAAA	-0.354
ACTAGCAGGCCAAGTTTGGGACACTCAAACAAAG	-1.33
CGTCAAAGTTCAGGGTAACGTAACAGAAAGCAGC	0.192
ACAATTAGTTGAGACGAGGGCAACCGATAGGTTG	0.299
TCGAGTAGGTTAGTCGGGGCATTCAGCCAACATA	-0.18
CAAACTCGGTCAAGGTCAAAGTCGGTTTGTGCCA	0.439
CCTACTGGGACATCAGGTCATTGATATCAACGTT	0.76
AGTCAAAGTTCAGGACGGGGTAACGTAAAGCACG	1.24
ATCTCTAGGTAAAGATAGTTTAGTGAATGCAAAT	0.379

The sequences below were run on PPARg homodimer (NR concentration 180 nM) in the same assay as above.
Summary of the method: as §1

Sequence	PBM binding z-score
TCATATAGGTAAAGGTGAAAGTAGAACGATATGA	1.55
CCGAGTAGGTTATGCGGCATTCAGGCAACGGTGA	0.671
TCAGCCAGGTGAAGGTAACTCAGGTACGCAGTCG	-0.828
ACTAGCAGGCCAAGTTTGGGTTACTCAAACAAAG	-0.611
CCTCGGAGGAAAACAGGAGGTCAGAGCTGCCAGA	1.04
ATATGTTGGTTAGCTGGGGTCATTCAGACTAGGC	2.8
GCTTACGGGCCAAAGGTTATAGCATGAATAGAAT	0.626
GCTAGCAGGCCATTTGGGTCACTTAATGACGGGC	-0.528
ATCGAAAGGTCGAAGGTGAGTAAACCCACCCGAA	1.89
TTACCAATGTGAAGGTCGTTGATCCCTCTGTAGA	0.84
TCATATAGGTTATACAGGTGAAAGTCGGCATCTA	1.6
AATACAGGGTCACTAGGCCAGAGCAGGTACGAAT	2.4
CCAGACAAGTGAAAGGTAACTCAGTCTGGTACGC	0.888
CCTACTGGGCCACGAAGGGTCATTGATTCAGTGA	1.51
CAGCTTAGGTCAGGGCCAGTATAGGAGGAACGTT	1.34
TCGCCTAGGTCATGCGGGCCAGTATAGTGTCGGC	0.827
ATCGAAAGGTCGAGGTGAGTAAAGAGAAAGGGAA	1.75
ATACCAAGGTGATCGTGAGGGCGTTGATACTAAC	0.383
CCTAATGGGCCATCAGGTCATTGATATCAACGTT	1.81
TAGCCTAGGTCATTCGGCCAGTATAGTACGCATC	0.361

Sequence	PBM binding z-score
TAAATGAGGTTATAAGATCAGGGAACGTTGCAAA	0.912
AGAATAAGGTTAAGATCAGGGAAACAGAATACAT	1.6
TAGCGTAGGTCATTCAGGGGCCAGTATAGAAAGC	2.48
TTTTGTAGATCAAGCAGGTTAAGAAAGCCTGAGT	0.487
ATCTCTAGGTAACCAAGTTCAGTGATTGCCGAAC	0.823
TCATATAGGTAGAAGGTGAAAGTCGGTGTGGTAA	1.59
ACAGACAGGTGATGAAGGTAATTCAGGCTATCAT	0.3
AGAACGAGGGAAATGAGTTGATAGCACGGGTGGC	-0.441
ACTTACGGGTCAACGAGGTTATAACACGCGTATA	4.28
ACAGACCGGTGATGAAGGTAACTCAGGCTATCAT	-0.0191
AGAATGAGGTTATACGTAGATCATGGAAGAAAGT	1.21
TGAATGAGGTTGTAAGATCAGGGAACGTTGCAAA	-0.324
ACTAGCAGGCCAAGTTTGGGACACTCAAACAAAG	-0.893
CGTCAAAGTTCAGGGTAACGTAACAGAAAGCAGC	2.87
ACAATTAGTTGAGACGAGGGCAACCGATAGGTTG	0.566
TCGAGTAGGTTAGTCGGGGCATTCAGCCAACATA	-0.242
CAAACTCGGTCAAGGTCAAAGTCGGTTTGTGCCA	3.17
CCTACTGGGACATCAGGTCATTGATATCAACGTT	1.84
AGTCAAAGTTCAGGACGGGGTAACGTAAAGCACG	1.87
ATCTCTAGGTAAAGATAGTTTAGTGAATGCAAAT	0.699
